# Assay results as given in ChEMBL document CHEMBL2218924, “A broad activity screen in support of a chemogenomic map for kinase signalling research and drug discovery” (Biochem J, 2013).
# Target: T1, Protein kinase C iota type (Homo sapiens) (UniProt P41743)
# T1 sequence (whole entry): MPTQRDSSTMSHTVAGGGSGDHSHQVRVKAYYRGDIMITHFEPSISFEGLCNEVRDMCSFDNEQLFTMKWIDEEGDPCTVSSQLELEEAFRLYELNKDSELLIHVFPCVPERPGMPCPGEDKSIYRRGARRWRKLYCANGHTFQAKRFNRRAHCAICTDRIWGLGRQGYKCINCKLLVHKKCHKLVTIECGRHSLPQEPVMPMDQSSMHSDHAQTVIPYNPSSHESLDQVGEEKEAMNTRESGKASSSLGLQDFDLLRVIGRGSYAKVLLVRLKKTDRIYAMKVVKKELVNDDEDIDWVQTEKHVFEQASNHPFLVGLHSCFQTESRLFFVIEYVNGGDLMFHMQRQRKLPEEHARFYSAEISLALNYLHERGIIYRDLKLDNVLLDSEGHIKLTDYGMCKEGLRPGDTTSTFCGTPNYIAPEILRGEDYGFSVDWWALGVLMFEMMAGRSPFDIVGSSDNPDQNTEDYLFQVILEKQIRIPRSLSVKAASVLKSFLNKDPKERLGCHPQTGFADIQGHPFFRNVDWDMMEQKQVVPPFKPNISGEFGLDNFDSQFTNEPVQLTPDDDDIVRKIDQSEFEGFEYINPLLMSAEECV
# Conditions: at 10 µM
row,SMILES,residual activity
1,COc1ccc(CNC(=O)Nc2ncc([N+](=O)[O-])s2)cc1,110%
2,O=c1cc(N2CCOCC2)oc2c(-c3ccccc3)cccc12,63%
3,Cn1sc(=O)n(Cc2ccccc2)c1=O,19%
4,Nc1nc(Nc2ccc(S(N)(=O)=O)cc2)nn1C(=O)c1c(F)cccc1F,100%
5,CSc1nc(-c2ccc(F)cc2)c(-c2ccnc(NC(C)c3ccccc3)c2)[nH]1 (stereo not drawn),99%
6,NC(=O)c1cccc(-c2cc(Nc3ccc(OC(F)(F)F)cc3)ncn2)c1,69%
7,O=c1c(-c2ccc(F)cc2)c(-c2ccncc2)[nH]n1-c1ccc(Cl)cc1,100%
8,COc1ccc(-c2cnc3c(-c4ccsc4)cnn3c2)cc1,77%
9,O=C(c1ccccc1)c1ccc(N2CCOCC2)cc1O,73%
10,O=C1NC(=O)C(c2c[nH]c3ccccc23)=C1c1c[nH]c2ccccc12,79%
11,CCCCc1c(-c2ccc(O)cc2)[nH]c2nccnc12,83%

# Target: T2, Serine/threonine-protein kinase D1 (Homo sapiens) (UniProt Q15139)
# T2 sequence (whole entry): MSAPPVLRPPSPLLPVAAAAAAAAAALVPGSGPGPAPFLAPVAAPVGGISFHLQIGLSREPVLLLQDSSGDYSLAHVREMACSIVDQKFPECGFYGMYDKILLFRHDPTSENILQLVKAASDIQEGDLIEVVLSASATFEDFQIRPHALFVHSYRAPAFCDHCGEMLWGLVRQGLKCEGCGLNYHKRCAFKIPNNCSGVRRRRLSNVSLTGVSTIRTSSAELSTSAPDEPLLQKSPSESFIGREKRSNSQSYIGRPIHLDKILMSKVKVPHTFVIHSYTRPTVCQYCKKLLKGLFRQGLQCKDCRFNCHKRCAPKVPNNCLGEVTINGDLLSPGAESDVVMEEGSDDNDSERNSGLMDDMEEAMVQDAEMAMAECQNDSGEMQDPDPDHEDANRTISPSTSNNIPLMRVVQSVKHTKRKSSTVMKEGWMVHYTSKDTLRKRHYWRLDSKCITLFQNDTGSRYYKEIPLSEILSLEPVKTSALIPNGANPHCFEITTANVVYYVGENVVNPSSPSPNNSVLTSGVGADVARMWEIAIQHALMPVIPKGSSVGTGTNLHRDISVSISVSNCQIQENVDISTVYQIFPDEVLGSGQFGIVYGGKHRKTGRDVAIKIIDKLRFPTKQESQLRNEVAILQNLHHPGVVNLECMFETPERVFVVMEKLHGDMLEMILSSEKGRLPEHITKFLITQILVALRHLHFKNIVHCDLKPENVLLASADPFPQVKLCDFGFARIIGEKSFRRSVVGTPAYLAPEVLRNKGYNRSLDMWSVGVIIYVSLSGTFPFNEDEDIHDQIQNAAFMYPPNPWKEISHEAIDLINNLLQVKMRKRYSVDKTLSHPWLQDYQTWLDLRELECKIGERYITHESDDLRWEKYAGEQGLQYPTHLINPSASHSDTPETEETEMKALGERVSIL
# Conditions: at 1 µM
row,SMILES,residual activity
1,Cn1sc(=O)n(Cc2ccccc2)c1=O,90%
2,COc1ccc(COc2ccc(Cc3cnc(N)nc3N)cc2OC)cc1,81%
3,Nc1nc(Nc2ccc(S(N)(=O)=O)cc2)nn1C(=O)c1c(F)cccc1F,75%
4,Nc1n[nH]c2nc3ccccc3nc12,83%
5,O=C1Cc2c([nH]c3ccc(Br)cc23)-c2ccccc2N1,99%
6,COc1cc2c(cc1OC)-c1n[nH]c(Nc3cccc(F)c3)c1C2,78%
7,CSc1nc(-c2ccc(F)cc2)c(-c2ccnc(NC(C)c3ccccc3)c2)[nH]1 (stereo not drawn),97%
8,NCCNc1ncc(C(N)=O)c(Nc2cccc(C(F)(F)F)c2)n1,35%
9,Nc1nccc(-c2c(-c3ccc(F)cc3)ncn2C2CCNCC2)n1,46%
10,CN([C@@H](Cc1ccc(OS(=O)(=O)c2cccc3cnccc23)cc1)C(=O)N1CCN(c2ccccc2)CC1)S(=O)(=O)c1cccc2cnccc12,113%
11,O=c1c(-c2ccc(F)cc2)c(-c2ccncc2)[nH]n1-c1ccc(Cl)cc1,99%
12,COc1cc2ncnc(Nc3cccc(Cl)c3)c2cc1OC,110%
13,COc1ccc(-c2cnc3c(-c4ccsc4)cnn3c2)cc1,84%
14,O=S(=O)(c1cccc2cnccc12)N1CCCNCC1,84%
15,Cc1cc(C)c(/C=C2\C(=O)Nc3ccccc32)[nH]1,78%
16,O=C(c1ccccc1)c1ccc(N2CCOCC2)cc1O,95%
17,NC(=O)c1ccc(-c2nc(-c3ccc4c(c3)OCCO4)c(-c3ccccn3)[nH]2)cc1,87%
18,CCCCc1c(-c2ccc(O)cc2)[nH]c2nccnc12,83%
19,O=C1Nc2ccccc2/C1=C\c1c(Cl)[nH]c2ccccc12,99%

# Target: T2, Serine/threonine-protein kinase D1 (Homo sapiens)
# Conditions: at 10 µM
row,SMILES,residual activity
1,Cn1sc(=O)n(Cc2ccccc2)c1=O,64%
2,CCOc1nc(NC(=O)Cc2cc(OC)ccc2OC)cc(N)c1C#N,54%
3,COc1ccc(COc2ccc(Cc3cnc(N)nc3N)cc2OC)cc1,77%
4,Nc1nc(Nc2ccc(S(N)(=O)=O)cc2)nn1C(=O)c1c(F)cccc1F,19%
5,Nc1n[nH]c2nc3ccccc3nc12,69%
6,Fc1ccc(-c2nc3n(c2-c2ccncc2)CCS3)cc1,48%
7,O=C1Cc2c([nH]c3ccc(Br)cc23)-c2ccccc2N1,80%
8,CSc1nc(-c2ccc(F)cc2)c(-c2ccnc(NC(C)c3ccccc3)c2)[nH]1 (stereo not drawn),44%
9,NCCNc1ncc(C(N)=O)c(Nc2cccc(C(F)(F)F)c2)n1,8%
10,Nc1nccc(-c2c(-c3ccc(F)cc3)ncn2C2CCNCC2)n1,3%
11,O=c1c(-c2ccc(F)cc2)c(-c2ccncc2)[nH]n1-c1ccc(Cl)cc1,37%
12,COc1cc2ncnc(Nc3cccc(Cl)c3)c2cc1OC,73%
13,COc1ccc(-c2cnc3c(-c4ccsc4)cnn3c2)cc1,97%
14,O=S(=O)(c1cccc2cnccc12)N1CCCNCC1,20%
15,O=S(=O)(NCCNC/C=C/c1ccc(Br)cc1)c1cccc2cnccc12,20%
16,NC(=O)c1ccc(-c2nc(-c3ccc4c(c3)OCCO4)c(-c3ccccn3)[nH]2)cc1,62%
17,O=C1NC(=O)C(c2c[nH]c3ccccc23)=C1c1c[nH]c2ccccc12,71%
18,CCCCc1c(-c2ccc(O)cc2)[nH]c2nccnc12,59%
19,O=C1Nc2ccccc2/C1=C\c1c(Cl)[nH]c2ccccc12,65%

# Target: T3, Serine/threonine-protein kinase D2 (Homo sapiens) (UniProt Q9BZL6)
# T3 sequence (whole entry): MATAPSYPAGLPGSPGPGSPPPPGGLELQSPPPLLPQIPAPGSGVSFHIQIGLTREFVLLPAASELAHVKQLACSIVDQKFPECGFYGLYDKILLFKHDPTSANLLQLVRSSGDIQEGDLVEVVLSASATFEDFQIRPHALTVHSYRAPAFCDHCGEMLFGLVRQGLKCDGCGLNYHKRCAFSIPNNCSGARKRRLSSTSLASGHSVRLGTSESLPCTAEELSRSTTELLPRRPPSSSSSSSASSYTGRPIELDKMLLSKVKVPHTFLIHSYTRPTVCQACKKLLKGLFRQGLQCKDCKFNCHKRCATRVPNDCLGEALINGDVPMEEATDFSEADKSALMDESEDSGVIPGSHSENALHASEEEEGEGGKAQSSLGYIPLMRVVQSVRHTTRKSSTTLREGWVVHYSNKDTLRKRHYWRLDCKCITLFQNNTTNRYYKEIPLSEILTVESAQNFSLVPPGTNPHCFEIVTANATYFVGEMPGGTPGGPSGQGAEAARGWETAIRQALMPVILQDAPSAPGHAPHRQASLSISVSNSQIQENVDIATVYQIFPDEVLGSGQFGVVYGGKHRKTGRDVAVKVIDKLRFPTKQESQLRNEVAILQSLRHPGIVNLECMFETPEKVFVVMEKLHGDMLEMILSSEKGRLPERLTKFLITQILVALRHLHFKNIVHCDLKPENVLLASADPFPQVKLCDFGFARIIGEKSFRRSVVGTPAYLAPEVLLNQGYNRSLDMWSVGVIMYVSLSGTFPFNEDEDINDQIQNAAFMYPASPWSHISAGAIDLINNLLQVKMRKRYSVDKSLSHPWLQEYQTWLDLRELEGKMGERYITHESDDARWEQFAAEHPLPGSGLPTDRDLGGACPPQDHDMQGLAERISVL
# Conditions: at 1 µM
row,SMILES,residual activity
1,Cn1sc(=O)n(Cc2ccccc2)c1=O,99%
2,Nc1nc(Nc2ccc(S(N)(=O)=O)cc2)nn1C(=O)c1c(F)cccc1F,113%
3,COc1cc2c(cc1OC)-c1n[nH]c(Nc3cccc(F)c3)c1C2,107%
4,O=S(=O)(c1cccc2cnccc12)N1CCCNCC1,100%
5,O=C(c1ccccc1)c1ccc(N2CCOCC2)cc1O,96%
6,NC(=O)c1ccc(-c2nc(-c3ccc4c(c3)OCCO4)c(-c3ccccn3)[nH]2)cc1,98%

# Target: T3, Serine/threonine-protein kinase D2 (Homo sapiens)
# Conditions: at 10 µM
row,SMILES,residual activity
1,Cn1sc(=O)n(Cc2ccccc2)c1=O,93%
2,Nc1nc(Nc2ccc(S(N)(=O)=O)cc2)nn1C(=O)c1c(F)cccc1F,78%
3,N#C/C(=C\c1ccc(O)c(O)c1)C(=O)NCc1ccccc1,102%
4,Nc1n[nH]c2nc3ccccc3nc12,87%
5,Fc1ccc(-c2nc3n(c2-c2ccncc2)CCS3)cc1,89%
6,COc1cc2c(cc1OC)-c1n[nH]c(Nc3cccc(F)c3)c1C2,104%
7,CSc1nc(-c2ccc(F)cc2)c(-c2ccnc(NC(C)c3ccccc3)c2)[nH]1 (stereo not drawn),94%
8,NC(=O)c1cccc(-c2cc(Nc3ccc(OC(F)(F)F)cc3)ncn2)c1,91%
9,Nc1nccc(-c2c(-c3ccc(F)cc3)ncn2C2CCNCC2)n1,49%
10,CN([C@@H](Cc1ccc(OS(=O)(=O)c2cccc3cnccc23)cc1)C(=O)N1CCN(c2ccccc2)CC1)S(=O)(=O)c1cccc2cnccc12,79%
11,O=c1c(-c2ccc(F)cc2)c(-c2ccncc2)[nH]n1-c1ccc(Cl)cc1,73%
12,O=C(c1ccccc1)c1ccc(N2CCOCC2)cc1O,100%
13,NC(=O)c1ccc(-c2nc(-c3ccc4c(c3)OCCO4)c(-c3ccccn3)[nH]2)cc1,87%
